Consider seven compounds from PubChem BioAssay (Tox21).

A short description of experiment [1]: Nuclear factor erythroid 2-related factor 2/antioxidant responsive element (Nrf2/ARE) small molecule agonists: qHTS cell viability counter screen in human keratinocytes (AID 1919968; active means well fitted curve in the direction sought with a large enough effect in the repeat runs; an effect the other way counts as inactive or inconclusive; further: nearly all actives have a fitted effect of over 55% in size). Put shortly: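 Cells of the KeratinoSens line were plated at 1,500 per well and left for 5 h before compound transfer from DMSO stocks. After a 23 h incubation (37 C, 5% CO2), CellTiter-Fluor was added. Signal was taken as fluorescence intensity 1 h later.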
A general note: In qHTS, concentration-response curves come from the screen itself.

Experiment [2] can be described thus: Nuclear factor erythroid 2-related factor 2/antioxidant responsive element (Nrf2/ARE) small molecule agonists: luciferase reporter gene qHTS assay in human keratinocytes (AID 1919969). Further: nearly all actives have a fitted effect of over 35% in size. In general terms: Reporter assays use an easily measured gene product as a stand-in for the process of interest.
The target of experiment [3] is Gonadotropin-releasing hormone receptor (Homo sapiens) (UniProt P30968). Put plainly: Human gonadotropin-releasing hormone receptor (GnRHR) small molecule agonists, calcium flux assay in GnRHR-HEK293 cells (AID 1920063). Further: nearly all actives have a fitted effect of over 35% in size. The method in brief:
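Compounds dissolved in DMSO are pin-transferred onto dye-loaded GnRHR-HEK293 cells, which were seeded 18 h before at 37 C/5% CO2. Calcium signal is read as fluorescence intensity at 1 s intervals for 3 min.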
In general terms: Calcium assays in cells follow changes in intracellular calcium, usually with a dye or a luminescent sensor.

For experiment [4], the target named is KiSS-1 receptor (Homo sapiens) (UniProt Q969F8). Description: Human kisspeptin (KISS1R) small molecule agonists, calcium flux assay in KISS1R-HEK293 cells (AID 1920064; active means well fitted curve in the direction sought with a large enough effect in the repeat runs; an effect the other way counts as inactive or inconclusive). Put shortly: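 Cell line: HEK293, stable human KISS1R. Dye loading 1 h at 37 C after 18 h culture. Read: kinetic fluorescence, 480/540 nm, 3 min at 1 s intervals.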
Chain of KiSS-1 receptor (Homo sapiens) (Q969F8 whole entry, looked up): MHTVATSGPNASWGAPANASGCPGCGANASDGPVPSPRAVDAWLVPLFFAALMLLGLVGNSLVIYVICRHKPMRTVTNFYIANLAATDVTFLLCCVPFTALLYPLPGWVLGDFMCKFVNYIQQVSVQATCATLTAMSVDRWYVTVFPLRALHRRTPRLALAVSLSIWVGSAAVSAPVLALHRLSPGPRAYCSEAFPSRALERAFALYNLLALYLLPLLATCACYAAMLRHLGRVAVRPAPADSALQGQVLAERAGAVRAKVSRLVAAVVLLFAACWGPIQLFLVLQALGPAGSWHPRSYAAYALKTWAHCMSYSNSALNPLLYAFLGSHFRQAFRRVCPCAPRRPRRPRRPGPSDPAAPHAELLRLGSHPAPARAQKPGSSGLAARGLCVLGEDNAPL
Experiment [5] can be described thus: G protein-coupled receptor (GPCR) small molecule agonists, calcium flux assay: HEK293 wild type cell line counter screen (AID 1920065). The method in brief:
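Tox21 10K compounds, 15 concentrations each in triplicate, pin-transferred in DMSO onto dye-loaded cells; kinetic read at 480/540 nm for 3 min, 1 s intervals.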

Experiment [6] can be described thus: p53 small molecule agonists, cell-based qHTS assay with human liver microsomes (AID 1963577).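 Further: p53 response element beta-lactamase reporter cells with liver microsomes plus NADPH.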 Put shortly:
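Steps: plate p53RE-bla cells, incubate 5 h at 37 C; add compound in DMSO; add microsomes (0.5 mg/mL final) and NADPH (0.5 mg/mL final); incubate 16 h at 37 C; add LiveBLAzer, 2 h RT; read fluorescence.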

A short description of experiment [7]: p53 small molecule agonists, cell-based qHTS assay with rat liver microsomes (AID 1963578). Put shortly:
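Metabolic activation is supplied by rat liver microsomes with NADPH (each 0.5 mg/mL final). p53RE-bla cells incubate with compound 16 h at 37 C; reporter activity is measured by LiveBLAzer fluorescence.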

Experiment [8] in a line: p53 small molecule agonists, cell-based qHTS assay with human liver microsomes: qHTS cell viability counter screen (AID 1963579). Further: nearly all actives have a fitted effect of over 45% in size. Put shortly: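 After the 460/530 nm beta-lactamase read, CellTiter-Glo was added to the same wells and luminescence measured after 30 min at room temperature, giving viability of p53RE-bla cells treated 16 h with compounds plus microsomes and NADPH.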

Experiment [9] can be described thus: p53 small molecule agonists, cell-based qHTS assay with rat liver microsomes: qHTS cell viability counter screen (AID 1963580). Further: nearly all actives have a fitted effect of over 45% in size. Put shortly: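 Counter screen for cytotoxicity under metabolic activation: rat liver microsomes and NADPH, 0.5 mg/mL final each, added with compounds to p53RE-bla HCT-116 cells; 16 h at 37 C, then ATP luminescence read.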
Experiment [10] in a line: p53 small molecule agonists, cell-based qHTS assay: qHTS cell viability counter screen (AID 1963581). Further: nearly all actives have a fitted effect of over 45% in size. Put shortly: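 ATP content measured by luminescence in HCT-116 p53RE-bla cells treated 16 h at 37 C, same wells as the reporter screen.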
Experiment [11] is described as follows: p53 small molecule agonists, cell-based qHTS assay (AID 1963582; active means well fitted activation curve with a large enough effect in the signal ratio in the repeat runs, not every such curve was filed as active; the % refers to the signal ratio). The method in brief:
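16 h compound exposure (37 C) of p53 response element–bla cells, preceded by 5 h recovery at 37 C/5% CO2; read-out via LiveBLAzer B/G FRET substrate, 2 h RT, fluorescence intensity.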

Experiment [12] concerns the target 5-hydroxytryptamine receptor 2A (Homo sapiens) (UniProt P28223). Put plainly: 5-hydroxytryptamine receptor 2A (HTR2A) small molecule agonists, cell-based qHTS assay (AID 1963587). Further: nearly all actives have a fitted effect of over 30% in size. Further: potency means the concentration at half of the fitted maximal effect. Put shortly: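 HTR2A-CHO cells, plated 18 h at 37 C/5% CO2, dye-loaded 1 h at 37 C; compounds in DMSO added by pin tool (agonist mode). Intracellular calcium flux read as kinetic fluorescence on FDSS over 2 min at 1 s intervals.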

Experiment [13] deals with Muscarinic acetylcholine receptor M1 (Homo sapiens) (UniProt P11229). Description: Cholinergic receptor muscarinic 1 (CHRM1) small molecule antagonists, cell-based qHTS assay (AID 1963588). Further: nearly all actives have a fitted effect of over 40% in size. The method in brief:
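Compounds were tested at 15 concentrations in three independent runs. Dye-loaded CHRM1-CHO cells were exposed 5 min at room temperature before stimulation by acetylcholine added at 50nM. Intracellular calcium was read kinetically on FDSS for 3 min.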

The nature of experiment [14]: cAMP Responsive Elements (CRE) small molecule agonists, cell-based qHTS assay (AID 1963590). Put shortly: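 HEK 293T cells stably bearing CRE-bla were plated at 2,000 cells per well and rested 18 h. Compounds, positive controls or DMSO were added for 3 h at 37 C. LiveBLAzer B/G substrate was then loaded for 2 h at room temperature.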
A short description of experiment [15]: cAMP Responsive Elements (CRE) small molecule antagonists, cell-based qHTS assay (AID 1963591; active means well fitted inhibition curve with a large enough effect in the signal ratio in the repeat runs, not every such curve was filed as active; the % refers to the signal ratio). The method in brief:
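First, CRE-bla HEK293T cells settled 18 h at 37 C. Next, compound and 0.25 uM final NKH477 were applied for 3 h. Last, LiveBLAzer B/G substrate was loaded for 2 h at room temperature.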

Experiment [16] concerns the target Beta-2 adrenergic receptor (Homo sapiens) (UniProt P07550). Put plainly: Adrenergic beta2 receptor (ADRB2) small molecule antagonists, cell-based qHTS assay (AID 1963592). Further: series mostly up to about 92 µM; nearly all actives have a fitted effect of over 50% in size. The method in brief: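 Assay format: CHO-ADRB2 cells, 18-20hr seeding at 37C/5% CO2, then compound plus 1nM isoproterenol agonist mix for 0.5hr RT. Homogeneous time-resolved fluorescence cAMP detection after 1hr, expressed as 665/615 nm ratio.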

The target in experiment [17] is D(2) dopamine receptor (Homo sapiens) (UniProt P14416). Description: Dopamine D2 receptor (DRD2) small molecule agonists, cell-based qHTS assay (AID 1963594). Further: nearly all actives have a fitted effect of over 35% in size. The method in brief: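 HEK293 cells stably expressing DRD2 were cultured 24 h at 37 C, then given Ro20-1724 (0.1 mM final) and compounds for 10 min at room temperature. NKH477 (200nM) was then added for 30 min. cAMP was read by HTRF.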
Chain of D(2) dopamine receptor (Homo sapiens) (P14416 whole entry, looked up): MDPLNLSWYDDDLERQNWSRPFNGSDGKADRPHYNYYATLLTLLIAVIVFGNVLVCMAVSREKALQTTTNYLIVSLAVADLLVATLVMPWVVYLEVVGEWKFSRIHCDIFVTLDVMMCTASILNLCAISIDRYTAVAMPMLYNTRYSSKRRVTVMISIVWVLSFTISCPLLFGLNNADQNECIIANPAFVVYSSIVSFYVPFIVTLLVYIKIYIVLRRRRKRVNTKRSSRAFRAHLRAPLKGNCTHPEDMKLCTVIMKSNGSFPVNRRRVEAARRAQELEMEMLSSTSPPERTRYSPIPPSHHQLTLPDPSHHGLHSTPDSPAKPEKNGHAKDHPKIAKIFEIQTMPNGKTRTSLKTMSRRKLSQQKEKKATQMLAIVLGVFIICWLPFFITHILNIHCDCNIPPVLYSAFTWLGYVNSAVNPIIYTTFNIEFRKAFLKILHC

Experiment [18] has the same target. Description: Dopamine D2 receptor (DRD2) small molecule antagonists, cell-based qHTS assay (AID 1963595; active means well fitted inhibition curve with a large enough effect in the signal ratio in the repeat runs, with a control signal flat; the % refers to the signal ratio; further: potency means the concentration at half of the fitted maximal effect). Put shortly:
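In this cell-based antagonist screen, compounds act for 10 min at room temperature before a 30 min challenge with 12 nM quinpirole and 200 nM NKH477. cAMP is quantified by HTRF competition in DRD2-HEK293 cells containing 0.1 mM Ro20-1724.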

The target of experiment [19] is Muscarinic acetylcholine receptor M1 (Homo sapiens) (UniProt P11229). Description: Cholinergic receptor muscarinic 1 (CHRM1) small molecule agonists, cell-based qHTS assay (AID 1963589). Further: nearly all actives have a fitted effect of over 35% in size. Put shortly: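 Homogeneous fluorescence calcium flux, agonist mode. Human M1-expressing CHO cells; compound dosed at 15 concentrations, three independent runs; signal sampled every 1 sec.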
Chain of Muscarinic acetylcholine receptor M1 (Homo sapiens) (P11229 whole entry, looked up): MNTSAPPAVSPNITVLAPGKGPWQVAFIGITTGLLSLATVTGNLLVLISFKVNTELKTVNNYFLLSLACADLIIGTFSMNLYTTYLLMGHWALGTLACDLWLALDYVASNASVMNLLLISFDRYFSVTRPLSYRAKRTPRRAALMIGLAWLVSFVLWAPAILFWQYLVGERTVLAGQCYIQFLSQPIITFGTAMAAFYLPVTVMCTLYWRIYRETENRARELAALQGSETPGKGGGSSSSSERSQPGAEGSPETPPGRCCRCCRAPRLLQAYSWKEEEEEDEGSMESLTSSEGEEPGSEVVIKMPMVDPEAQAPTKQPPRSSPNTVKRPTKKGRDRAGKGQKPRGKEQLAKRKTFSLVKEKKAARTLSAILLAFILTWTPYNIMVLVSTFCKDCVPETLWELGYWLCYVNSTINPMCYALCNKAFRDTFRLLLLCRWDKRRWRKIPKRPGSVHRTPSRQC

In experiment [20] the target is Beta-2 adrenergic receptor (Homo sapiens) (UniProt P07550). Put plainly: Adrenergic beta2 receptor (ADRB2) small molecule agonists, cell-based qHTS assay (AID 1963593).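 Further: CHO cells stably overexpressing human ADRB2.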 Put shortly:
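CHO cells stably over-expressing ADRB2 were plated overnight at 37C, then dosed with compounds plus a stimulation mix containing 100uM IBMX and 25uM Ro-20-1724 for 0.5hr at room temperature. cAMP was measured by HTRF competition, 1hr.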

Unmarked numbers belong to inactive results. Inconclusive results are not listed. Active and inactive are the calls of the source. Unless noted, the call rests on the fitted dose curve.

Chain of Beta-2 adrenergic receptor (Homo sapiens) (P07550 whole entry, looked up): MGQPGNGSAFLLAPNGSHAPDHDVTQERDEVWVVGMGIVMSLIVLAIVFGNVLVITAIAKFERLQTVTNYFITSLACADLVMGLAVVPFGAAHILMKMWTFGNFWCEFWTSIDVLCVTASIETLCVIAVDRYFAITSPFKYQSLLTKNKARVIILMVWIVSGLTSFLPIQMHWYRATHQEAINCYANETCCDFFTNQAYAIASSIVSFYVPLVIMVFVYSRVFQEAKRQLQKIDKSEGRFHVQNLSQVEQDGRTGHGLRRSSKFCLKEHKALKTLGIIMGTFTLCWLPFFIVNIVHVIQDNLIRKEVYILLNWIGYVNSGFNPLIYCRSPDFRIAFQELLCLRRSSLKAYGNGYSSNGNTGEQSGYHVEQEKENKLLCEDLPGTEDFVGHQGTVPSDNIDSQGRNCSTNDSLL
Chain of 5-hydroxytryptamine receptor 2A (Homo sapiens) (P28223 whole entry, looked up): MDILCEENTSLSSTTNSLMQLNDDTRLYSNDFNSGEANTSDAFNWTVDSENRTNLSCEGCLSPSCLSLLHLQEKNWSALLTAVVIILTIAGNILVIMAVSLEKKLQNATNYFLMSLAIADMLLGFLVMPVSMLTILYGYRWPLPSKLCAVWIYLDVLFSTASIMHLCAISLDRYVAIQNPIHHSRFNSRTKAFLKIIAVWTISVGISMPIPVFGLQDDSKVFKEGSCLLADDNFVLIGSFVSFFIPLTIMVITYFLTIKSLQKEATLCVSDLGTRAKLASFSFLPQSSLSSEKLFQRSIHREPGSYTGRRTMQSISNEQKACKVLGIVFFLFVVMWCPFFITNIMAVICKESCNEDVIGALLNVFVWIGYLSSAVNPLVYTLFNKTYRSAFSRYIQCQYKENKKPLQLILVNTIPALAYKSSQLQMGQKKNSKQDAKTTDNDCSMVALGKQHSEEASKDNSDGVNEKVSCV
Chain of Gonadotropin-releasing hormone receptor (Homo sapiens) (P30968 whole entry, looked up): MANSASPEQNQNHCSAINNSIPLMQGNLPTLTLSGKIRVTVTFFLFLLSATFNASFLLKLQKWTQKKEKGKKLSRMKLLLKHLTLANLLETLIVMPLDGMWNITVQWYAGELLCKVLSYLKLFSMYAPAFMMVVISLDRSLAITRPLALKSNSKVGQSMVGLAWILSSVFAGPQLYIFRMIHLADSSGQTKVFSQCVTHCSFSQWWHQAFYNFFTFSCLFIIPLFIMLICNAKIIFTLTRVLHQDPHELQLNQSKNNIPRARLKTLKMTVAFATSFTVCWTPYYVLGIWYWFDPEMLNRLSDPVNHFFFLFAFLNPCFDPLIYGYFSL

Turning to `[O-][n+]1cccc(CO)c1`, the Potency entry in experiment [1], in experiment [2], in [3], in experiment [6], in [7] and in experiment [8] was “inactive” throughout. For the same compound, the Potency result in experiment [9], in experiment [10], in [11], in experiment [12], in experiment [13] and in experiment [14] was “inactive” throughout. Also, the Potency entry in experiment [15], in [16], in experiment [17] and in experiment [18] was “inactive” each time. Also, the outcome in [4] and in experiment [5] was inactive.
Take `CC(=O)OC1CCCCC1`: the Potency entry in experiment [1], in [2], in experiment [3], in experiment [6], in experiment [7] and in experiment [8] was “inactive” each time. The Potency entry in experiment [9], in [10], in experiment [11], in [12], in experiment [13] and in experiment [14] was “inactive” each time. The Potency entry in [15], in [16], in experiment [17] and in experiment [18] was “inactive” each time. The result in experiment [4] and in experiment [5] was inactive.
For the compound `O=C1c2ccccc2C(=O)N1CCl`, the Potency result in experiment [1], in [2], in [3], in experiment [6], in experiment [7] and in [8] was “inactive” throughout. Further, the Potency entry in [9], in [10], in experiment [11], in experiment [12], in experiment [13] and in experiment [19] was “inactive” in each case. Besides, the Potency result in experiment [14], in [16], in experiment [20], in [17] and in experiment [18] was “inactive” in each case. The outcome in experiment [4] and in experiment [5] was inactive.
For `Nc1cccc2c(=O)[nH][nH]c(=O)c12`, the Potency entry in experiment [1], in [2], in experiment [3], in experiment [6], in experiment [7] and in experiment [8] was “inactive” in each case. For the same compound, the Potency result in experiment [9], in [10], in experiment [11], in [12], in experiment [13] and in experiment [19] was “inactive” each time. Also, the Potency entry in [15], in [16], in experiment [17] and in experiment [18] was “inactive” throughout. Also, the result in experiment [4] and in experiment [5] was inactive.
As to `O=C1[C@H]2CCCC[C@H]2C(=O)N1CCCCN1CCN(c2nsc3ccccc23)CC1`, the Potency entry in [1], in experiment [2], in experiment [3], in [6], in [7] and in experiment [8] was “inactive” in each case. Moreover, the Potency entry in experiment [9], in [10], in experiment [11], in experiment [12], in [19] and in experiment [16] was “inactive” each time. Also, the Potency result in [17] is “inactive”. The outcome in [4] and in [5] was inactive. For the same compound, the Potency in experiment [18] is 0.0027 µM (active).
For `COc1cccc([C@H](O)C2CCN(CCc3ccc(F)cc3)CC2)c1OC`, the Potency entry in experiment [1], in experiment [2], in experiment [3], in experiment [6], in experiment [7] and in experiment [8] was “inactive” in each case. The Potency result in experiment [9], in [10], in experiment [11], in [13], in experiment [19] and in experiment [15] was “inactive” throughout. Also, the Potency entry in experiment [16], in experiment [17] and in [18] was “inactive” throughout. In addition, the outcome in [4] and in experiment [5] was inactive.
For `COc1cc2c(cc1OC)C(C(C(=O)N(CCc1ccc(OC)c(OC)c1OC)CCc1ccc(OC)c(OC)c1OC)c1ccccc1)=NCC2` (stereo unspecified), the Potency result in experiment [1], in experiment [2], in experiment [3], in experiment [6], in [7] and in experiment [8] was “inactive” throughout. In addition, the Potency result in [9], in experiment [10], in [11], in experiment [13], in [19] and in [17] was “inactive” throughout. In addition, the result in experiment [4] and in [5] was inactive. Also, in [12], the Potency was 12 µM (active).
